{
  "source": "PubChem BioAssay (EPA / NIEHS)",
  "note": "Several values for one entry are separate records, joined by “and”; a condition that tells them apart may be missing. Equal entries are not always repeated. Some structures have more than one record in an assay (separate samples or runs), and their calls can disagree. Activity calls are given as the source filed them. Rule for the calls: active = hit-call score of the fitted dose curve at least 0.9, where 1 is the maximum; inactive = score below 0.9.",
  "data": [
    {"read-out": "Vascular cell adhesion molecule 1 (VCAM1), VCAM1 (gene 7412)", "assay": "BSK_LPS_VCAM1: BioMAP Diversity Plus: LPS Assay for Vascular cell adhesion molecule 1 (VCAM1) Biomarker Activity (AID 2283086)", "conditions": "primary human HUVEC with PBMC; actives raise or lower the signal", "experimental": "BSK_LPS is a cell-based, multiplexed-readout assay that uses umbilical vein endothelium and peripheral blood mononuclear cells, a human vascular primary cell co-culture, with measurements taken at 24 hours after chemical dosing in a 96-well plate.BSK_LPS_VCAM1 is an assay component measured in the BSK_LPS assay. It measures VCAM-1 antibody related to regulation of gene expression using ELISA technology.Data from the assay component BSK_LPS_VCAM1 was analyzed into 1 assay endpoint. This assay endpoint, BSK_LPS_VCAM1, was analyzed with bidirectional fitting relative to DMSO as the negative control and baseline of activity. Using a type of binding reporter, gain or loss-of-signal activity can be used to understand changes in the signaling as they relate to the gene VCAM1. Furthermore, this assay endpoint can be referred to as a primary readout, because this assay has produced multiple assay endpoints where this one serves a signaling function. To generalize the intended target to other relatable targets, this assay endpoint is annotated to the cell adhesion molecules intended target family, where the subfamily is Immunoglobulin CAM.\nThe levels of cell surface (or secreted, indicated by the prefix \"s\") biomarker endpoints were measured by ELISA. Overt cytotoxicity to cells in confluent adherent cultures (all systems other than the BT system) was assessed by measuring total protein levels using sulforhodamine B (SRB) staining in parallel cultures at the time of biomarker measurements, indicated as SRB endpoints. For proliferation assays for adherent cell types, individual cell types are cultured at sub-confluence and relative cell numbers quantified by SRB staining at time points optimized for each system (48 h: 3C and CASM3C systems; 72 h: BT and HDF3CGF systems; 96 h: SAg system). SRB was performed by staining cells with 0.1% SRB after fixation with 10% TCA and reading wells at 560 nm.Viability and proliferation of PBMC (T cells) was quantified by Alamar Blue reduction for the SAg and BT systems. For PBMC viability (referred to as PBMC Cytotoxicity within the assay endpoint names), cells were plated (75,000/well in a 96-well plate) and then chemical samples added for 1 h before addition of activators, SEB and TSST-1 (20 ng/mL final concentration each). Cells were incubated for 90 h. Then, Alamar Blue (20 uL/well) (Invitrogen, Cat DAL1100) was added for 6 h, and the plates were read with a fluorescence microplate reader at 546/580 nm (excitation/emission). For PBMC proliferation, cells were plated and activated as above but incubated for only 16 h prior to addition of Alamar Blue. Plates were read after 6 h.", "values": [
      {"smiles": "c1ccc(-c2ccccc2)cc1", "outcome": "inactive"},
      {"smiles": "Clc1ccc(C(c2ccccc2Cl)C(Cl)(Cl)Cl)cc1", "note": "(stereo not given)", "AC50": "19.2 µM (active)"},
      {"smiles": "CN(C)c1nc(=O)n(C2CCCCC2)c(=O)n1C", "outcome": "inactive"},
      {"smiles": "Cc1cc2c3c(c1)C(c1ccccc1)=N[C@@H](NC(=O)c1ccncc1)C(=O)N3CC2", "outcome": "inactive"},
      {"smiles": "CCCN(CCC)N=O", "outcome": "inactive"},
      {"smiles": "C1CC2OC2CC1C1CO1", "note": "(stereo not given)", "outcome": "inactive"},
      {"smiles": "Cc1ccccc1[N+](=O)[O-]", "outcome": "inactive"},
      {"smiles": "O=C(O)C(F)(F)C(F)(F)C(F)(F)C(F)(F)C(F)(F)F", "outcome": "inactive"},
      {"smiles": "Clc1ccc(C(Cl)(Cl)Cl)cc1", "outcome": "inactive"},
      {"smiles": "ClC(Cl)=C(c1ccc(Cl)cc1)c1ccc(Cl)cc1", "AC50": "30.4 µM (active)"},
      {"smiles": "Nn1cnnc1", "outcome": "inactive"},
      {"smiles": "Oc1ccc(C(c2ccc(O)cc2)(C(F)(F)F)C(F)(F)F)cc1", "AC50": "23.9 µM (active)"},
      {"smiles": "O=C(O)C(F)(F)C(F)(F)C(F)(F)C(F)(F)C(F)(F)C(F)(F)C(F)(F)C(F)(F)F", "AC50": "51.5 µM (active) and 54.3 µM (active)", "outcome": "inactive"},
      {"smiles": "O=C(NC(=O)c1c(F)cccc1F)Nc1cc(Cl)c(OC(F)(F)C(F)F)c(Cl)c1", "outcome": "inactive"},
      {"smiles": "CCCCCCCCCc1ccc(O)cc1", "AC50": "22 µM (active)"},
      {"smiles": "Nc1ccc(-c2ccc(N)cc2)cc1", "outcome": "inactive"},
      {"smiles": "CCSC(=O)N(CC)C1CCCCC1", "outcome": "inactive"},
      {"smiles": "CCCCCCCCCC[N+](C)(C)CCCCCCCCCC", "AC50": "7.43 µM (active)"},
      {"smiles": "ClC1=C(Cl)[C@]2(Cl)[C@@H]3[C@@H]4C[C@@H]([C@H]5O[C@@H]45)[C@@H]3[C@@]1(Cl)C2(Cl)Cl", "AC50": "14.4 µM (active)"},
      {"smiles": "Oc1c(Cl)c(Cl)c(Cl)c(Cl)c1Cl", "AC50": "10.2 µM (active) and 14.6 µM (active)"},
      {"smiles": "CC(C)(O)C(=O)Nc1ccc([N+](=O)[O-])c(C(F)(F)F)c1", "outcome": "inactive"},
      {"smiles": "CC(c1ccc(O)cc1)(c1ccc(O)cc1)c1ccc(O)cc1", "AC50": "16.2 µM (active)"},
      {"smiles": "c1cc2ccc3cccc4ccc(c1)c2c34", "outcome": "inactive"},
      {"smiles": "Oc1ccc(Cl)cc1Cl", "outcome": "inactive"},
      {"smiles": "Cc1ccc(O)c(C)c1", "AC50": "4.7 µM (active)"},
      {"smiles": "O=C(O)C(F)(F)C(F)(F)C(F)(F)C(F)(F)C(F)(F)C(F)(F)C(F)(F)C(F)(F)C(F)(F)F", "AC50": "31.2 µM (active) and 56.6 µM (active) and 55.5 µM (active)"},
      {"smiles": "CCCCCCCCOC(=O)c1ccccc1C(=O)OCCCCCCCC", "AC50": "7.64 µM (active)"},
      {"smiles": "Cc1cc(-c2ccc(N)c(C)c2)ccc1N", "outcome": "inactive"},
      {"smiles": "CCC(C)c1cc([N+](=O)[O-])cc([N+](=O)[O-])c1O", "note": "(stereo not given)", "AC50": "20 µM (active)"},
      {"smiles": "CCC(C)(CC)c1cc(NC(=O)c2c(OC)cccc2OC)on1", "outcome": "inactive"},
      {"smiles": "O=C(NC(=O)c1cc(F)c(F)cc1Cl)Nc1cc(F)ccc1N1CCC(C(=O)O)CC1", "outcome": "inactive"},
      {"smiles": "CO/C=C(/C(=O)OC)c1ccccc1COc1cccc(C(F)(F)F)n1", "AC50": "13.4 µM (active)"},
      {"smiles": "CC#Cc1cc(C)nc(Nc2ccccc2)n1", "outcome": "inactive"},
      {"smiles": "CC(C)C(=O)OCC(C)(C)C(OC(=O)C(C)C)C(C)C", "note": "(stereo not given)", "outcome": "inactive"},
      {"smiles": "CCOP(=S)(OCC)SCSC(C)(C)C", "outcome": "inactive"},
      {"smiles": "Clc1ccc(Cl)cc1", "outcome": "inactive"},
      {"smiles": "NS(=O)(=O)C(F)(F)C(F)(F)C(F)(F)C(F)(F)C(F)(F)C(F)(F)C(F)(F)C(F)(F)F", "AC50": "53.8 µM (active) and 46.6 µM (active)", "outcome": "inactive"},
      {"smiles": "C=CC(=O)NCNC(=O)C=C", "outcome": "inactive"}
    ]}
  ]
}
